Results reported in PubChem BioAssay (EPA / NIEHS).
Records with an inconclusive call do not appear. Active and inactive are the calls of the source. The calls were made as follows, unless noted: active = hit-call score of the fitted dose curve at least 0.9, where 1 is the maximum; inactive = score below 0.9.

How the values were obtained:
[1] = CCTE_Simmons_MITO_max_resp_rate: CCTE's HepG2 Seahorse XF Respirometric Screening Assay at Maximal Respiratory State [uncoupled], Simmons Lab (AID 2284002); settings: actives raise or lower the signal
How it was run: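 Uncoupled (FCCP) respiration of HepG2 cells served as the endpoint, with measurements at 6-minute intervals across a 72-minute run and compounds dosed at 7 concentrations up to 100 uM final.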

[2] = CCTE_Simmons_MITO_viability: CellTiter-Glo Viability Assessment for CCTE's HepG2 Seahorse XF Respirometric Screening Assay [post-hoc], Simmons Lab (AID 2284007; active = hit-call score of the fitted dose curve at least 0.9, where 1 is the maximum;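 as to AC50: cells exposed to chemical for 90 min before the ATP read; actives lower ATP signal relative to DMSO baseline meaning reduced viability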)
How it was run: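 HepG2 cells; test chemical 7 conc. (125 nM–100 uM final) × 90 min; then luminescent ATP detection. DMSO vehicle. Positive control dichlone, 8 conc. from 10 nM to 100 uM final. Loss-of-signal endpoint.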

[3] = CCTE_Shafer_MEA_acute_spike_number: CCTE's Neural Acute Assay for Total Number of Spikes, Shafer Lab (AID 2284008);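 as to AC50: curve fitted for decrease in spike count so AC50 reflects inhibitors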
How it was run: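 Using an adaptive detector set to 8x rms noise, spikes were counted in 40-min windows before and after compound addition (0.03-40 uM) to rat cortical networks at 37 C; the well-level change from baseline was analysed relative to DMSO.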

[4] = CCTE_Shafer_MEA_acute_firing_rate_mean: CCTE's Neural Acute Assay for Mean Firing Rate, Shafer Lab (AID 2284009);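 also: analyzed for loss of signal so actives lower firing rate relative to DMSO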
How it was run: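 Read-out: well-mean spike rate (spikes/recording length/electrodes), % change from 40 min pre-dose baseline to 40 min with compound. Rat cortical cultures, DIV 13 or 15, 37 C; 0.03-40 uM; DMSO as negative control.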

[5] = CCTE_Harrill_HTTr_Viability_MCF7: CCTE's 6-hour Cell Viability Assessment for the High-Throughput Transcriptomics (HTTr) Platform, in MCF-7 cells cultured in DMEM + 10% fetal bovine serum, Harrill Lab (AID 2284010)
How it was run: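 Viability measured through PI dye exclusion by high-content imaging at 6 h post-dosing.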

[6] = CCTE_Harrill_HTTr_Apoptosis_MCF7: CCTE's 6-hour Apoptosis Assessment for the High-Throughput Transcriptomics (HTTr) Platform, in MCF-7 cells cultured in DMEM + 10% fetal bovine serum, Harrill Lab (AID 2284011)
How it was run: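 Apoptosis in MCF-7 cells grown in DMEM with 10% fetal bovine serum was scored after a six hour exposure by high content imaging of caspase-3/7 activation (CellEvent Caspase 3/7 Green), with DMSO serving as negative control and baseline.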

[7] = CCTE_Harrill_HTTr_CellCount_MCF7: CCTE's Cell Proliferation Assessment for the High-Throughput Transcriptomics (HTTr) Platform, Harrill Lab (AID 2284012; active = hit-call score of the fitted dose curve at least 0.9, where 1 is the maximum;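 also: count of Hoechst-stained nuclei per well by high-content imaging in MCF-7 cells; cells exposed to compound for six hours; intended direction is loss of nuclei count meaning fewer cells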)
How it was run: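 Nuclei counting (Hoechst, high content imaging) in MCF-7 after a 6 h treatment at eight concentrations. Activity fitted bidirectionally, DMSO as negative control.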

[8] = CCTE_Shafer_MEA_acute_burst_number: CCTE's Neural Acute Assay for Single-Electrode Bursts, Shafer Lab (AID 2284013)
How it was run: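 Rat cortical cultures, DIV 13/15; 40 min baseline, then 40 min with compound 0.03-40 uM, 37 C. Spikes: 300-5000 Hz band-pass, threshold 8x rms noise. Readout = % change in single-electrode bursts vs baseline, loss-of-signal fit.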

[9] = CCTE_Shafer_MEA_acute_burst_duration_mean: CCTE's Neural Acute Assay for Mean Burst Duration, Shafer Lab (AID 2284014);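 also: hits are decreases in mean burst duration relative to DMSO controls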
How it was run: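 Primary rat cortical neurons on 16-electrode MEA wells, treated on DIV 13 or 15 with compound (0.03-40 uM; ≥3 wells each). 40-min baseline and 40-min exposure recordings at 37 C; percent change in mean burst duration per well versus DMSO.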

[10] = CCTE_Shafer_MEA_acute_interburst_interval_mean: CCTE's Neural Acute Assay for Mean Interburst Interval, Shafer Lab (AID 2284016);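 also: percent change of mean interburst interval versus each well's own pre-dose baseline; curves fitted for decrease in interburst interval relative to DMSO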
How it was run: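 Primary rat cortical neurons on 16-electrode MEA wells were recorded 40 min at baseline on DIV 13 or 15, then 40 min after compound (0.03-40 uM), at 37 C. Value is percent change in mean interburst interval per well, DMSO as negative control.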

[11] = CCTE_Shafer_MEA_acute_burst_percentage_mean: CCTE's Neural Acute Assay for Percentage of Spikes in a Burst, Shafer Lab (AID 2284017);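 as to AC50: curve fitted for loss of signal so potency reflects decreased burst percentage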
How it was run: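 Primary rat cortical neurons on 16-electrode MEA wells; 40 min baseline recorded at DIV 13 or 15, then 40 min after compound (0.03-40 uM) at 37 C. Well-mean fraction of spikes in single-electrode bursts; percent change from baseline, DMSO as negative control.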

[12] = CCTE_Shafer_MEA_acute_burst_percentage_std: CCTE's Neural Acute Assay for Standard Deviation of Burst Percentage, Shafer Lab (AID 2284018);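 also: fitted in the negative direction so actives lower burst percentage SD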
How it was run: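 Primary rat cortical neurons on 16-electrode MEA wells were recorded 40 min at baseline (DIV 13 or 15), then 40 min after compound (0.03-40 uM), at 37 C. Well value is SD across electrodes of spikes-in-bursts/total spikes; endpoint is percent change, DMSO-referenced.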

[13] = CCTE_Shafer_MEA_acute_per_network_burst_spike_number_mean: CCTE's Neural Acute Assay for Average Number of Spikes in a Network Burst, Shafer Lab (AID 2284019);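 as to AC50: curve fitted for loss of signal so actives reduce spikes per network burst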
How it was run: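 Primary rat cortical neurons on 16-electrode MEA wells, DIV 13 or 15, 37 C; 40-min baseline then 40-min recording with compound (0.03-40 uM). Spikes per network burst (total spikes/number of bursts) expressed as percent change from baseline, DMSO reference.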

[14] = CCTE_Shafer_MEA_acute_per_network_burst_spike_number_std: CCTE's Neural Acute Assay for Standard Deviation of Number of Spikes in a Network Burst, Shafer Lab (AID 2284020);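 also: fitted for decrease in spike-number SD versus DMSO so actives lower it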
How it was run: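 Primary rat cortical neurons on 48-well MEAs (16 electrodes/well) recorded at DIV 13 or 15: 40-min baseline, then 40 min with compound (0.03-40 uM), 37 C. Value is percent change in SD of spikes per network burst, relative to DMSO.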

[15] = CCTE_Shafer_MEA_acute_per_network_burst_electrodes_number_mean: CCTE's Neural Acute Assay for Mean Number of Electrodes in a Network Burst, Shafer Lab (AID 2284021);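 also: curves fitted for decreases only so hits reduce electrodes per burst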
How it was run: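 Percent change from baseline in average electrode count per network burst, rat cortical cultures on 48-well MEAs; 40-min recordings each side of exposure, DIV 13 or 15; threshold 8x rms noise; DMSO as negative control.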

[16] = molecular target: Nucleoli Translocation, AR (gene 367) (UniProt P10275); test: UPITT_HCI_U2OS_AR_TIF2_Nucleoli_Antagonist: University of Pittsburgh U2OS Androgen Receptor-Transcriptional Intermediary Factor 2 (AR-TIF2) Antagonism High Content Imaging Assay for Nucleoli Translocation (AID 2283997; active = hit-call score of the fitted dose curve at least 0.9, where 1 is the maximum)
How it was run: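 U2OS cells expressing RFP-tagged human AR and GFP-tagged TIF2 were imaged by high-content fluorescence microscopy for red AR signal in the nucleolar region. Compounds were screened at 20 uM final (0.2% DMSO), with activity fitted relative to DHT as baseline.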

[17] = molecular target: Nucleoli Translocation, AR (gene 367) (UniProt P10275); test: UPITT_HCI_U2OS_AR_TIF2_Nucleoli_Agonist: University of Pittsburgh U2OS Androgen Receptor-Transcriptional Intermediary Factor 2 (AR-TIF2) Agonism High Content Imaging Assay for Nucleoli Translocation (AID 2283998; active = hit-call score of the fitted dose curve at least 0.9, where 1 is the maximum)
How it was run: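 High-content images quantify nucleolar accumulation of RFP-fused AR in cells also expressing GFP-TIF2; the endpoint is fitted as signal gain versus DMSO controls across final concentrations of 0.195 to 50 uM.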

[18] = molecular target: Ratio of Nucleoli Translocation and Cytoplasm, AR (gene 367) (UniProt P10275); test: UPITT_HCI_U2OS_AR_TIF2_Nucleoli_Cytoplasm_Ratio_Antagonist: University of Pittsburgh U2OS Androgen Receptor-Transcriptional Intermediary Factor 2 (AR-TIF2) Antagonism High Content Imaging Assay for Ratio of Nucleoli Translocation and Cytoplasm (AID 2283999; active = hit-call score of the fitted dose curve at least 0.9, where 1 is the maximum;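 also: antagonists lower the DHT-driven ratio of nucleolar to cytoplasmic red signal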)
How it was run: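 High-content imaging quantifies the red nucleolar:cytoplasmic fluorescence ratio in U2OS cells with AR-RFP and TIF2-GFP. Final concentrations are 20 uM (screen) or 0.195–50 uM (dose response), analysed against DHT as baseline.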

Chain of Nucleoli Translocation, AR (gene 367) (P10275 whole entry, looked up, the tested form may be a part): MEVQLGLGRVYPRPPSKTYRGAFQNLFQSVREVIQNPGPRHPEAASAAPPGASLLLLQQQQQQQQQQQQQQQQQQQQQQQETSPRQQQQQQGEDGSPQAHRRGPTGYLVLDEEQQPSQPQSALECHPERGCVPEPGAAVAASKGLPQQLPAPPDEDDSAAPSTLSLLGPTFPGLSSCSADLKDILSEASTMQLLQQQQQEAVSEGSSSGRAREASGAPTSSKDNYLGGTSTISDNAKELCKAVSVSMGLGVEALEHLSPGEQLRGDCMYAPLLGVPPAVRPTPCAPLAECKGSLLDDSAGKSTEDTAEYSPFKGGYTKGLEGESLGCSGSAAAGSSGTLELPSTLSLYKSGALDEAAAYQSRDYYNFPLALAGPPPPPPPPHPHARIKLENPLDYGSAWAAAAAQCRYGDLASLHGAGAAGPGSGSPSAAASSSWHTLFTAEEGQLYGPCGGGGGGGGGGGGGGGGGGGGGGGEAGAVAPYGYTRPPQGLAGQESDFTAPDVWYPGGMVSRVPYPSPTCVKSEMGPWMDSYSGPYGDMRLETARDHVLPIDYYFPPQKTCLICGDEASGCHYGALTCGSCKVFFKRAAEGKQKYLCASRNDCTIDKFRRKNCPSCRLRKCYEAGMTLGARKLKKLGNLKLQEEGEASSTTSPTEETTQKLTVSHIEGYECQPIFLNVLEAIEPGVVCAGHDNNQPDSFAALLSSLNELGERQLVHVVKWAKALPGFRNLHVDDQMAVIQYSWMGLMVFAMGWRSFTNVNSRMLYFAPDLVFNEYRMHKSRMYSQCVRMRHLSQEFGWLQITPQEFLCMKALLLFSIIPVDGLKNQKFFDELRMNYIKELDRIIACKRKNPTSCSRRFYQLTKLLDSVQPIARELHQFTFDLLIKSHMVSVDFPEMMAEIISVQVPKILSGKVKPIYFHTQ
Chain of Ratio of Nucleoli Translocation and Cytoplasm, AR (gene 367) (P10275 whole entry, looked up): as the sequence (P10275 whole entry, looked up, the tested form may be a part) above

For `O=C(O)c1cc(Oc2ccc(C(F)(F)F)cc2Cl)ccc1[N+](=O)[O-]`, the AC50 [1] was 32.9 µM (active), the outcome [2] was “inactive” and the outcome [3] was “inactive”. For the same compound, the outcome [4] was “inactive”, the outcome [5] was “inactive” and the outcome [6] was “inactive”. For the same compound, the outcome [7] was “inactive”, the outcome [8] was “inactive” and the outcome [9] was “inactive”. The outcome [10] was “inactive”, the outcome [11] was “inactive” and the outcome [12] was “inactive”. For the same compound, the outcome [13] was “inactive”, the outcome [14] was “inactive” and the outcome [15] was “inactive”.
With `FC(F)C(F)(F)OCC(Cn1cncn1)c1ccc(Cl)cc1Cl` (configuration not stated) the AC50 [1] was 22.5 µM (active), the AC50 [2] was 16.9 µM (active) and the AC50 [3] was 5.94 µM (active). For the same compound, the AC50 [4] was 5.92 µM (active), the outcome [5] was “inactive” and the outcome [6] was “inactive”. For the same compound, the outcome [7] was “inactive”, the outcome [8] was “inactive” and the outcome [9] was “inactive”. The outcome [10] was “inactive”, the outcome [11] was “inactive” and the outcome [12] was “inactive”. The outcome [13] was “inactive”, the outcome [14] was “inactive” and the outcome [15] was “inactive”.
For `CCOP(=S)(Oc1cnc(C(C)(C)C)nc1)OC(C)C` (configuration not stated), the AC50 [1] was 50 µM (active), the outcome [2] was “inactive” and the AC50 [3] was 15.6 µM (active). The AC50 [4] was 15.5 µM (active), the outcome [5] was “inactive” and the outcome [6] was “inactive”. The outcome [8] was “inactive”, the outcome [9] was “inactive” and the outcome [10] was “inactive”. For the same compound, the AC50 [11] was 35.6 µM (active), the outcome [12] was “inactive” and the AC50 [13] was 20 µM (active). For the same compound, the AC50 [14] was 28 µM (active) and the AC50 [15] was 20 µM (active).
For `C[Si](Cn1cncn1)(c1ccc(F)cc1)c1ccc(F)cc1`, the AC50 [1] was 16.2 µM (active), the AC50 [2] was 10.3 µM (active) and the AC50 [3] was 4.69 µM (active). The AC50 [4] was 4.69 µM (active), the outcome [5] was “inactive” and the outcome [6] was “inactive”. For the same compound, the outcome [7] was “inactive”, the AC50 [8] was 4.3 µM (active) and the outcome [9] was “inactive”. The outcome [10] was “inactive”, the AC50 [11] was 15.4 µM (active) and the AC50 [12] was 4.31 µM (active). The outcome [13] was “inactive”, the outcome [14] was “inactive” and the outcome [15] was “inactive”.
With `CC(C)=CC1C(C(=O)OCN2C(=O)C3=C(CCCC3)C2=O)C1(C)C` (configuration not stated) the outcome [16] was “inactive”, the outcome [17] was “inactive” and the outcome [18] was “inactive”. For the same compound, the AC50 [1] was 39.9 µM (active), the outcome [2] was “inactive” and the outcome [3] was “inactive”. The outcome [4] was “inactive”, the outcome [5] was “inactive” and the outcome [6] was “inactive”. For the same compound, the outcome [7] was “inactive”, the outcome [8] was “inactive” and the outcome [9] was “inactive”. For the same compound, the outcome [10] was “inactive”, the AC50 [11] was 20 µM (active) and the AC50 [12] was 26.1 µM (active). The outcome [13] was “inactive”, the outcome [14] was “inactive” and the outcome [15] was “inactive”.
